Tb PFK inh: qHTS Assay to Find Inhibitors of T. brucei phosphofructokinase; Potency, µM (highest dose often 57.5 µM), for the others: top-dose activity, negative = inhibition, actives largely listed as inhibitors; ATP-dependent 6-phosphofructokinase (Trypanosoma brucei brucei), O15648; AID 485367, 2010; T. brucei PFK, ADP-Glo luminescence; actives 0.17% (n = 330,000);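 further: potency means the concentration at half of the fitted maximal effect; 0% = uninhibited 1x PFK enzyme wells and -100% = no-enzyme wells; nearly all actives have a fitted effect of over 60% in size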
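Luminescent ADP detection (ADP-Glo, two-step: ATP depletion then ADP-to-ATP conversion for luciferase) reported PFK activity after 45 min room-temperature reaction of 1.25 nM enzyme with 0.5 mM F6P and 0.1 mM ATP at pH 8.0.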
PI5P4K alpha inh: qHTS for Inhibitors of phosphatidylinositol 5-phosphate 4-kinase (PI5P4K). Phosphatidylinositol 5-phosphate 4-kinase type-2 alpha (Homo sapiens), P48426. PI5P4Kalpha enzyme, ADP-Glo luminescence, 60 min; hits give low values. max response, %. actives 1.2% (n = 330,000). AID 652105, 2013; active means max response of -50% or lower; inconclusive means between -30% and -50%; inactive means -30% or higher; further: value at the top dose of about 77 µM
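Human PI5P4Kalpha with substrate in 0.038 M HEPES pH 7.4, 0.28 mM EGTA, 0.1% CHAPS, 5% DMSO; reaction started with 5 microM ATP (final), 60 min at room temperature. ADP formed read by ADP-Glo luminescence.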
Tb PGK inh: qHTS Assay to Find Inhibitors of Phosphoglycerate Kinase | actives 0.043% (n = 380,000) | PGK/GAPDH coupled, Kinase-Glo luminescence, 60 min | Potency, µM (top dose mostly 57.5 µM), for inactives: top-dose activity change, negative = inhibition, usual class: inhibitors | Phosphoglycerate kinase, glycosomal (Trypanosoma brucei brucei), P07378; further: potency means the concentration at half of the fitted maximal effect; nearly all actives have a fitted effect of over 60% in size
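Recombinant glycosomal PGK reaction used 1,3-bisphosphoglycerate generated in-well by GAPDH (100nM final) in 100mM TEA pH 7.6, 5mM MgCl2, 0.01% Tween-20. After 60 minutes at room temperature, ATP was read by Kinase-Glo Plus luminescence end-point.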
PI4K2A inh: qHTS for small molecular inhibitors of PI4K2A. purified PI4K2A, ADP-Glo luminescence, 1 h; hits give low values. Phosphatidylinositol 4-kinase type 2-alpha (Homo sapiens), Q9BTU6. activity change, negative = inhibition, % at 76.9 µM. actives 0.13% (n = 420,000); in the data active means activity change below about -50%; inconclusive means mostly about -30% to -49%;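 further: -100% = wells without enzyme as full effect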
Target sequence (Q9BTU6 whole entry, looked up): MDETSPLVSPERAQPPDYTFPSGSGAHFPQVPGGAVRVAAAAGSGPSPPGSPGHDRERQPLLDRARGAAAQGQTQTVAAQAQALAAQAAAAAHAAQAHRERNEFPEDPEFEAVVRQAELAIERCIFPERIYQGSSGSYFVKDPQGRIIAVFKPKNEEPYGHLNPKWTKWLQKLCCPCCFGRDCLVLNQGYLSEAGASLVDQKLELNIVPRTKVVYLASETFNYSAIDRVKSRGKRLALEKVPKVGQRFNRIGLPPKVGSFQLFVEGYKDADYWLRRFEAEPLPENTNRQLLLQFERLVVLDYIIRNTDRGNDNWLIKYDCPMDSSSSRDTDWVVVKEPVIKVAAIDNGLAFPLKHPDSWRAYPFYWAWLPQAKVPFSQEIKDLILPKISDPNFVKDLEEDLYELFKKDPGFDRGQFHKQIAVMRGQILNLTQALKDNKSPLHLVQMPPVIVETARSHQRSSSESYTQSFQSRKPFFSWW
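In this quantitative HTS, ADP production by PI4K2A was quantified luminescently after 1 h at ambient temperature; 100 microM adenosine served as plate-quality control.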
Pin1 inh: qHTS Assay to Find Inhibitors of Pin1; Potency, µM (series often up to 115 µM), inactives show at the top dose activity, negative = inhibition, usual class: inhibitors; actives 0.009% (n = 390,000); Pin1 FP peptide displacement, HiFluor488, 10 min; Peptidyl-prolyl cis-trans isomerase NIMA-interacting 1 (Homo sapiens), Q13526; active means well fitted inhibition curve with a large enough effect in the polarisation, with a control signal flat, not every such curve was filed as active; inconclusive means small, poorly fitted or top-dose-only effect, or effect the other way, or a change in a side signal; inactive means no such curve, though single readings can be large or run the other way; the % refers to the polarisation; further: potency means the concentration at half of the fitted maximal effect
Target sequence (Q13526 whole entry, looked up): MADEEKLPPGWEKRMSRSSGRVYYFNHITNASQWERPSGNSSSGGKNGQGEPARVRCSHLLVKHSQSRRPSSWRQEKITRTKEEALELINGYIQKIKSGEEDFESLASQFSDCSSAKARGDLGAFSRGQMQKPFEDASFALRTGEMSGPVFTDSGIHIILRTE
ADP-Glo interf: qHTS for Inhibitors of PI5P4K: ADP-Glo counter assay | Potency, µM (top dose mostly 76.9 µM), for inactives: at the highest dose activity change, negative = inhibition, usual class: inhibitors | AID 743285, 2014 | ADP-Glo detection counter-screen, luciferase luminescence, no enzyme | shares compounds with PI5P4K alpha inh | 1,100 tested, under 10 active
An asterisk follows results filed as active. This excerpt belongs to a sample that is enriched for hits. Unless noted, the call rests on the fitted dose curve; in most records, active means well fitted curve in the direction sought with a large enough effect; inconclusive means small, poorly fitted or top-dose-only effect, or another doubt; inactive means no such curve, though single readings can be large; an effect the other way counts as inactive or inconclusive. Unless noted, on the % scale 0 is the no-effect control and ±100 the full control effect.

What do the screens show for `O=C(N[C@@H](Cc1ccccc1)C(=O)OCc1ccccc1)c1nc[nH]c1C(=O)NC(c1ccccc1)c1ccccc1`?
Tb PFK inh: 5%; PI5P4K alpha inh: 7; Tb PGK inh: -3%; PI4K2A inh: -3; Pin1 inh: inconclusive; ADP-Glo interf: -2%

Results for O=C(NC1CCC(O)CC1)c1cc(-c2ccco2)nc2ccccc12 (stereo unspecified) ?
Tb PFK inh: 1%; PI5P4K alpha inh: -67*; Tb PGK inh: -14%; PI4K2A inh: -9; Pin1 inh: -8%; ADP-Glo interf: -6%

What do the screens show for `CN1CCN(C(c2ccccc2)c2ccc(Cl)cc2)CC1` (stereo unspecified)?
Tb PFK inh: -8%; PI5P4K alpha inh: -52*; Tb PGK inh: 6%; PI4K2A inh: -2; Pin1 inh: 0%; ADP-Glo interf: 1%

What do the screens show for `Cc1cc(S(=O)(=O)N2CCCCC2CCNC(=O)C(=O)NCCN2CCOCC2)ccc1F` (stereo unspecified)?
PI5P4K alpha inh: 1; Tb PGK inh: 3%; PI4K2A inh: -4

Results for c1ccc(CCNc2ncnc3nc[nH]c23)cc1 ?
Tb PFK inh: -6%; PI5P4K alpha inh: inconclusive; Tb PGK inh: -3%; PI4K2A inh: -13; Pin1 inh: -4%

Results for CCOc1ccc(-c2ccc(SC)nn2)cc1 ?
Tb PFK inh: inconclusive; PI5P4K alpha inh: -50*; Tb PGK inh: inconclusive; PI4K2A inh: -85*; Pin1 inh: -1%; ADP-Glo interf: 16µM*

How did CC(=O)c1ccccc1N(C(=O)c1ccco1)C(C(=O)NC1CCCC1)c1ccc(N2CCOCC2)cc1 (stereo unspecified) do in these assays?
Tb PFK inh: -8%; PI5P4K alpha inh: 5; Tb PGK inh: -12%; PI4K2A inh: 4; Pin1 inh: 0%

What do the screens show for `Cc1ccc(S(=O)(=O)N2CCOC2CNC(=O)C(=O)NCc2ccc3c(c2)OCO3)cc1` (stereo unspecified)?
Tb PFK inh: -1%; PI5P4K alpha inh: -8; Tb PGK inh: -3%; PI4K2A inh: -2; Pin1 inh: -2%

Results for COc1cc(C(=O)Nc2scc(-c3ccc(C)cc3)c2C(=O)O)cc(OC)c1OC ?
Tb PFK inh: 0%; PI5P4K alpha inh: -85*; Tb PGK inh: -5%; PI4K2A inh: 4; Pin1 inh: -1%; ADP-Glo interf: 7%

Results for CCCCn1c(N)c(N(CC(C)C)C(=O)c2cc(-c3ccco3)nc3ccccc23)c(=O)[nH]c1=O ?
Tb PFK inh: -14%; PI5P4K alpha inh: -59*; Tb PGK inh: 0%; PI4K2A inh: -3; Pin1 inh: 37%; ADP-Glo interf: 3%

What do the screens show for `O=C(Nc1ccc2c(c1)OCO2)c1n[nH]c(=O)c2ccccc12`?
Tb PFK inh: -1%; PI5P4K alpha inh: -57*; Tb PGK inh: -7%; PI4K2A inh: -8; Pin1 inh: inconclusive; ADP-Glo interf: 1%

What do the screens show for `COCc1cc(=O)n2[nH]c(-c3ccsc3-n3c(C)ccc3C)cc2n1`?
Tb PFK inh: inconclusive; PI5P4K alpha inh: -54*; Tb PGK inh: 0%; PI4K2A inh: inconclusive; Pin1 inh: inconclusive; ADP-Glo interf: 0%

Results for O=c1[nH]c2ccccc2c(O)c1Cc1ccccc1 ?
Tb PFK inh: 1%; PI5P4K alpha inh: -6; Tb PGK inh: 15%; PI4K2A inh: -8; Pin1 inh: 0%

Results for Cc1ccc(-c2csc(/C(C#N)=C/Nc3ccc4c(c3)OCCO4)n2)cc1 ?
Tb PFK inh: 0%; PI5P4K alpha inh: -1; Tb PGK inh: 1%; PI4K2A inh: 3; Pin1 inh: -1%

How did COC(=O)c1cc(OC)c(OC)cc1NC(=S)Nc1cc(Cl)ccc1OC do in these assays?
Tb PFK inh: 2%; PI5P4K alpha inh: 1; Tb PGK inh: -9%; PI4K2A inh: 0; Pin1 inh: 1%

How did O=C(CSc1nc2[nH]c(=O)cc(O)c2s1)Nc1ccc(Cl)c(C(F)(F)F)c1 do in these assays?
Tb PFK inh: -5%; PI5P4K alpha inh: -54*; Tb PGK inh: -5%; PI4K2A inh: 1; Pin1 inh: 28%; ADP-Glo interf: 2%

What do the screens show for `COC(=O)CNC(=O)C1Cc2ccccc2CN1S(=O)(=O)c1cccs1` (stereo unspecified)?
Tb PFK inh: 1%; PI5P4K alpha inh: -5; Tb PGK inh: -8%; PI4K2A inh: 5; Pin1 inh: -7%; ADP-Glo interf: -4%

What do the screens show for `O=C(Nc1ccc2c(c1)OCCO2)C(c1ccnc2ccccc12)n1c(=O)c(-c2ccco2)nc2ccccc21` (stereo unspecified)?
PI5P4K alpha inh: inconclusive; PI4K2A inh: -3

What do the screens show for `COC(=O)c1c[nH]c(=O)c2ccccc12`?
Tb PFK inh: -3%; PI5P4K alpha inh: -56*; Tb PGK inh: -8%; PI4K2A inh: 1; Pin1 inh: -6%; ADP-Glo interf: -7%

How did C=CCOc1ccc(Br)cc1/C=N/O do in these assays?
Tb PFK inh: -5%; PI5P4K alpha inh: 4; Tb PGK inh: inactive; PI4K2A inh: -1; Pin1 inh: -3%

How did Cc1occc1C(=O)NCc1ccc2c(c1)OCO2 do in these assays?
Tb PFK inh: 4%; PI5P4K alpha inh: -16; Tb PGK inh: 2%; PI4K2A inh: -3; Pin1 inh: -5%

How did O=C(NCC1CCCO1)c1cccc(S(=O)(=O)Nc2cccc(C(F)(F)F)c2)c1 (stereo unspecified) do in these assays?
Tb PFK inh: 3%; PI5P4K alpha inh: 5; Tb PGK inh: inactive; PI4K2A inh: -1; Pin1 inh: -1%

What do the screens show for `O=C(NCCCn1ccnc1)/C(=C/c1cccs1)NC(=O)c1ccco1`?
Tb PFK inh: 1%; PI5P4K alpha inh: 7; Tb PGK inh: inactive; PI4K2A inh: 1; Pin1 inh: 3%

Results for O=C(CN1C(=O)c2ccccc2Sc2ncccc21)Nc1cccc(C(F)(F)F)c1 ?
Tb PGK inh: -11%; PI4K2A inh: 5; Pin1 inh: 3%
